Test results as given in PubChem BioAssay AID743312 (Broad Institute, 2014).
Potency and affinity values are given separately. Values without a mark were called inactive. Calls of active or inactive are those of the source. No rule for the calls is given here.

experiment: toxicity to A549 lung cells – cell-based, plate reader, dry powder, set 6, cytotoxicity control, dose response (AID 743312); conditions: series mostly up to 26 µM; activity change, negative = cytotoxicity: at the top concentration

Row | SMILES | activity change, negative = cytotoxicity | outcome
1 | COc1cc(C)ccc1OCCn1cnc2ccccc21 | -1.25% | –
2 | COc1cccc(OCCn2cnc3ccccc32)c1 | -10.1% | –
3 | CS(=O)(=O)c1ccc(OCCn2cnc3ccccc32)cc1 | 47.3% | –
4 | Cc1ccc(OCCn2cnc3cc(C)c(C)cc32)cc1 | -14.1% | –
5 | Cc1cccc(OCCn2c(=S)[nH]c3ccccc32)c1 | -37.9% | –
6 | Cc1cccc(OCCn2c(=S)[nH]c3c(F)cccc32)c1 | – | inactive
7 | CCCc1nc2ccccc2n1CCOc1ccccc1 | -24.4% | –
8 | CC(C)Oc1ccc(OCCn2cnc3ccccc32)cc1 | -7.64% | –
9 | c1ccc(COc2ccc(OCCn3cnc4ccccc43)cc2)cc1 | -10.8% | –
10 | Cc1cc2ncn(CCOc3ccccc3)c2cc1C | -2.58% | –
11 | c1ccc2c(c1)ncn2CCOc1ccc2c(c1)CCC2 | -25.2% | –
12 | Cc1ccc(C(C)C)c(OCCn2c(NC#N)nc3ccccc32)c1 | -6% | –
13 | Fc1cccc2c1[nH]c(=S)n2CCOc1ccccc1 | -11.3% | –
14 | CC(C)Oc1cccc(OCCn2cnc3ccccc32)c1 | 18.7% | –
15 | CCc1nc2ccccc2n1CCOc1ccccc1 | -6.05% | –
16 | Fc1ccc2c(c1)[nH]c(=S)n2CCOc1ccccc1 | – | inactive
17 | COc1ccccc1OCCn1c(SC)nc2ccccc21 | 4.85% | –
18 | Clc1ccccc1OCCn1cnc2ccccc21 | 16% | –
19 | CC(C)(C)c1ccc(OCCn2cnc3ccccc32)c(Cl)c1 | -14.9% | –
20 | CCSc1nc2ccccc2n1CCOc1ccccc1 | -4.67% | –
